NPC1 prom act – qHTS Assay for NPC1 Promoter Activators. Huh7 NPC1 promoter luciferase reporter, 24 h. 320,000 tested, 2.4% active. Potency, µM (highest dose often 9.22 µM), for inactives: at the top dose activation, actives largely listed as activators; note: % of control where 0% means no effect; nearly all actives have a fitted effect of over 60% in size
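Huh7 reporter cells (NPC1 promoter driving luciferase) are dosed with compound for 24 h at 37 °C, 5% CO2; luciferase detection reagent is then added and luminescence measured after 10 min at ambient temperature.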
SMN2 splice enh – qHTS Assay for Enhancers of SMN2 Splice Variant Expression; 210,000 tested, 2.8% active; Potency, µM (top dose mostly 46.1 µM), for inactives: top-dose activity change, positive = activation, hits mostly activators; AID 1458, 2008; HEK293 SMN2-luciferase splicing reporter, luminescence, 30-36 h; note: % of control where 0% means no effect; nearly all actives have a fitted effect of over 55% in size
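qHTS luciferase splicing reporter: luminescence rises when SMN2 exon 7 is included in transfected HEK293 cells. Compound exposure lasted 30-36 h at 37C, with 4.5 mM final sodium butyrate as control, followed by a ONE-Glo read.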
Rab9 prom act – qHTS Assay for Rab9 Promoter Activators. 320,000 tested, 2.8% active. AID 485297, 2010. Huh7 Rab9 promoter-luciferase reporter, luminescence, 24 h. Potency, µM (highest dose often 9.22 µM), without a hit: top-dose activation, negative = inhibition, hits mostly activators; note: % of control where 0% means no effect; nearly all actives have a fitted effect of over 60% in size
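Luciferase signal after 10 min detection reagent at ambient indicates Rab9 promoter upregulation; stably transfected Huh7 cells were treated 24 h with compound in DMSO at 37 °C, 5% CO2.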
Luc counter – Counterscreen for Luciferase (Kinase-Glo TM) Inhibition. Kinase-Glo luciferase, ATP luminescence, 8 min. AID 1379, 2008. 200,000 tested, 0.28% active. Luciferin 4-monooxygenase (Photuris pensylvanica), Q27757. Potency, µM (titrated, usually from 38.3 µM), for the others: top-dose activity change, negative = inhibition, most hits filed as inhibitors; note: % is set by controls: 0 for no effect and ±100 for the full control effect; nearly all actives have a fitted effect of over 60% in size
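Luminescence was the read-out, taken after 8-minute incubation at ambient temperature. Luciferase turned over luciferin with 10 uM ATP in imidazole pH 7.2 buffer containing KCl, MgCl2, Tween 20 and BSA.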
ELG1 genotoxic – qHTS screen for small molecules that induce genotoxicity in human embryonic kidney (HEK293T) cells expressing luciferase-tagged ELG1 | 330,000 tested, 1.3% active | Potency, µM (highest dose often 46 µM), inactives show at the top dose activity change, positive = activation, actives largely listed as activators | HEK293T ELG1-luciferase reporter, luminescence, 16 h; note: % of control where 0% means no effect; nearly all actives have a fitted effect of over 60% in size
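Cells (2,000/well) expressing the ELG1-luciferase fusion are dosed by pin tool and kept 16 hr at 37 °C, 5% CO2. Signal comes from ONE-Glo luciferase reagent after 30 min at room temperature.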
FLuc counter – qHTS profiling assay for firefly luciferase inhibitor/activator using purifed enzyme and Km concentrations of substrates (counterscreen for miR-21 project); purified FLuc, Km substrates, luminescence inhibition; Potency, µM (doses to about 57.5 µM), for inactives: at the highest dose activity change, negative = inhibition, usual class: inhibitors; 360,000 tested, 6.9% active;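 note: plate controls were vehicle for no effect and reference inhibitor for full effect; nearly all actives have a fitted effect of over 55% in size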
Target sequence (P08659 whole entry, looked up): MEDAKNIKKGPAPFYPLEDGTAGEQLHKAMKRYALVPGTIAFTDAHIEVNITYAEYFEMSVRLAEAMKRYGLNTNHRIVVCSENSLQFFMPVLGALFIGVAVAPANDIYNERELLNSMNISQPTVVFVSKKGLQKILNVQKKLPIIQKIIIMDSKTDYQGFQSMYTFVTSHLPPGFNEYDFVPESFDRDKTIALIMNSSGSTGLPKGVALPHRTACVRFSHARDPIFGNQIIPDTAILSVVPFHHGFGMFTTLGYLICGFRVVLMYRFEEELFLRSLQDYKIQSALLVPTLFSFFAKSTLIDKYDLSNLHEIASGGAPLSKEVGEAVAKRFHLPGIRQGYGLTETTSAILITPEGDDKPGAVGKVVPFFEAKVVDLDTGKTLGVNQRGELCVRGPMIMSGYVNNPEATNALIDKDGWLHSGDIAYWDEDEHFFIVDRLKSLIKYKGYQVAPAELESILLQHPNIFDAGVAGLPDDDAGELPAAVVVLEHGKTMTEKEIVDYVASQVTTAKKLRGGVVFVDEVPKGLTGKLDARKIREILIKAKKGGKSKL
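Purified P. pyralis luciferase, 10 nM final, with Km-level 10 uM D-luciferin and 10 uM ATP in 50 mM Tris acetate pH 7.5, 10 mM Mg acetate, 0.01% Tween-20, 0.05% BSA; 6-point qHTS titration about 60 µM downward; luminescence read.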
Numbers without * were called inactive; ? = inconclusive; nt = no result given; [ ] = remark or other dose. Sampled rows, rich in hits. Any-hit rate of the full collection: about 7.3%. Calls come from the whole dose curve; as a rule, active = well fitted curve in the direction sought with a large enough effect; inconclusive = small, poorly fitted or top-dose-only effect, or another doubt; inactive = no such curve, though single readings can be large; an effect the other way counts as inactive or inconclusive. Potency is the fitted concentration of half-maximal effect.

SMILES	NPC1 prom act	SMN2 splice enh	Rab9 prom act	Luc counter	ELG1 genotoxic	FLuc counter
Cc1ccc(NC(=O)C(=O)NCCCN2CCOCC2)cc1C	nt	-12.3%	nt	nt	nt	6.7%
COc1ccc(OCC(=O)Nc2cccc(-c3nc4ccccc4[nH]3)c2)cc1	?	?	29.9%	-1.4%	-1.9%	9.53µM*
COc1ccc2c(c1)CC/C2=N\OC(=O)c1cccc(C)c1	3.55µM*	10.7%	?	-10.7%	?	1.51µM*
O=[N+]([O-])c1ccccc1N/N=C/c1ccccc1	3.98µM*	nt	?	nt	?	?
O=C(Nc1ccc(N2CCOCC2)cc1)c1ccc(Br)o1	0.447µM*	nt	0.282µM*	nt	?	4.26µM*
CC[n+]1c(/C=C/c2ccc(OC(C)=O)c(OC)c2)ccc2ccccc21	-22.6%	nt	-13.0%	nt	?	19µM*
CN(C)CCNC(=S)Nc1ccc(-c2nc3ccccc3[nH]2)cc1	2.24µM*	11.2µM*	1.58µM*	-2.0%	18.4%	9.53µM*
Nc1cc(=O)[nH]c(SCC(=O)Nc2ccccc2-c2ccccc2)n1	-5.6%	0.0%	11.7%	-1.7%	5.6%	-1.1%
O=C(Nc1ccc2c(c1)OCCO2)c1cccs1	2.82µM*	6.31µM*	1.58µM*	?	16.4µM*	5.36µM*
Cc1ccccc1Cn1cc(CCC(=O)NCc2cccc(Br)c2)c2ccccc21	nt	nt	nt	nt	nt	-6.7%
CCOC(=O)CC1CCCCN1C(=O)c1ccc2oc(CCc3ccccc3)nc2c1 (configuration not stated)	4.8%	nt	17.1%	nt	1.8%	?
CCOC(=O)c1ccc(Nc2ncnc3nc[nH]c23)cc1	?	10µM*	?	-6.6%	?	?
N/C(=N\OC(=O)c1cccs1)c1cccc(Br)c1	-1.1%	12.0%	1.2%	?	?	1.07µM*
O=C(c1cc(-c2ccccc2)nc2ccccc12)N1CCN(C2CCS(=O)(=O)C2)CC1 (configuration not stated)	0.0%	nt	2.0%	nt	0.9%	26.9µM*
CC(C)(c1cc(Br)c(OCC(Br)CBr)c(Br)c1)c1cc(Br)c(OCC(Br)CBr)c(Br)c1 (configuration not stated)	nt	-7.1%	nt	nt	nt	nt
Nc1c(C(=O)c2cccs2)oc2ccccc12	?	?	27.2%	-3.2%	18.0%	15.1µM*
CCCCN(CC)CCNC(=O)c1cc2c(=O)oc3ccc(C)cc3c2s1	nt	7.3%	nt	nt	nt	-5.0%
CN(C)S(=O)(=O)c1ccc2c(c1)N(CC(=O)NCc1ccc(F)cc1)C(=O)CS2	nt	nt	nt	nt	nt	4.1%
O=C(CCCOc1ccccc1)N1CCN(c2ccccn2)CC1	1.26µM*	14.1µM*	0.891µM*	1.9%	2.06µM*	6.75µM*
O=C(/C=C/c1cc2ccccc2o1)c1ccccc1O	?	nt	?	nt	?	2.39µM*
CCOc1ccc2nc(NC(=O)CS(=O)(=O)c3ccc(C)cc3)sc2c1	6.0%	9.0%	0.6%	-1.1%	12.6%	21.3µM*
Cc1sc(NC(=O)c2oc3ccccc3c2C)c(C#N)c1C	13.7%	0.3%	19.9%	4.7%	1.0%	0.5%
CC(=O)c1ccc(NC(=O)CSC2=Nc3ccccc3N=C(c3ccc(F)cc3)C2)cc1	nt	nt	nt	nt	nt	-1.7%
Cc1ccc(Nc2nc(CSc3nnc(-c4cccnc4)n3-c3ccccc3C)cs2)cc1	2.7%	-43.6%	1.6%	3.6%	0.9%	10.7µM*
Cc1cccc(-n2ncc3c(NCc4cccnc4)ncnc32)c1	3.98µM*	nt	2.51µM*	nt	?	8.49µM*
SMILES	NPC1 prom act	SMN2 splice enh	Rab9 prom act	Luc counter	ELG1 genotoxic	FLuc counter
O=C1NN(c2ccccc2)C(=O)/C1=C\c1coc2ccc(O)cc2c1=O	-6.2%	nt	-2.7%	nt	1.6%	?
CCOc1ccc(/C=C/C(=O)Oc2ccccc2)cc1	-3.6%	nt	11.5%	nt	5.2%	1.51µM*
Cc1cc(Nc2cnc3ccccc3n2)n(-c2ccccc2)n1	-1.1%	-23.3%	-0.6%	-1.4%	-3.0%	?
CCCC(=O)Nc1cccc(-c2nc3ccccc3o2)c1	5.4%	34.4%	10.2%	1.1%	-0.9%	?
COc1ccc(-n2nc(C(=O)NCC(=O)N3CCC(C)CC3)c3ccccc3c2=O)cc1Cl	24.4%	nt	20.9%	nt	-6.6%	1.9µM*
Cc1cccc(/C=c2\s/c(=C\C(=O)C(C)(C)C)[nH]c2=O)c1	1.7%	nt	15.8%	nt	-7.1%	?
Cn1c2ccccc2c(=O)c2ccc(C#Cc3ccccn3)cc21	16.4%	nt	22.0%	nt	15.1%	-17.4%
O=C(CC(C(=O)O)c1cccc(Cl)c1)c1ccccc1 (configuration not stated)	0.2%	nt	-10.9%	nt	-0.5%	1.7%
Cc1cc(/C=C2/C(=O)NN(c3ccccc3)C2=O)c(C)n1-c1ccc(O)cc1	?	-77.5%	2.51µM*	-11.2%	?	0.151µM*
Clc1ccc(-c2nc3n(n2)Cc2ccccc2-3)cc1	3.16µM*	0.501µM*	1.58µM*	?	?	0.536µM*
c1ccc(CN2CCC3(CC2)SSC2(CCN(Cc4ccccc4)CC2)SS3)cc1	nt	-2.9%[9.22 µM]	nt	-2.7%[7.66 µM]	nt	nt
NC1=NC(=Nc2ccccc2)c2ccccc21	-4.7%	?	0.9%	-4.9%	?	-18.7%
COc1cccc(/C=N/n2c(=O)[nH]c3ccccc32)c1OC	19.2%	?	29.0%	-0.1%	15.1%	9.53µM*
Cn1cccc1/C=C1\SC(=O)N(c2ccc(O)cc2)C1=O	?	12.6µM*	?	-2.5%	?	?
COc1ccc(NC(=O)Nc2ccc3c(c2)CCC3)c(OC)c1	4.3%	-6.8%	10.3%	2.9%	11.5%	-3.5%
CCn1nc(NS(=O)(=O)c2ccc([N+](=O)[O-])cc2)c2cc3cc(C)ccc3nc21	-2.3%	nt	11.3%	nt	4.8%	10.7µM*
CN(C)c1ccc(NC(=O)Nc2cccc3ccccc23)cc1	28.2%	11.8%	?	2.6%	15.6%	2.69µM*
CCc1ccc(S(=O)(=O)c2nnn3c2nc(NC2CCCCCC2)c2sccc23)cc1	nt	nt	nt	nt	nt	-1.3%
COc1ccc(CCNc2nc(SCc3ccccc3Cl)nc3ccccc23)cc1OC	nt	nt	nt	nt	nt	-0.6%
COc1cccc(CNC(=O)Nc2ccc3c(c2)N(C)C(=O)c2ccccc2S3)c1	nt	nt	nt	nt	nt	-11.6%
CCOc1ccc(NC(=S)N=Nc2c(O)[nH]c3ccccc23)cc1	-8.2%	-40.8%	-4.0%	-3.5%	-9.9%	-16.4%
Cc1ccc(NC(=O)COC(=O)c2nn(-c3ccc(Cl)cc3)cc2O)cc1	nt	nt	nt	nt	10.8%	nt

Assay outcomes as filed in PubChem BioAssay.
